# Calls of active or inactive are those of the source. How the source made its calls: active means hit-call score of the fitted dose curve at least 0.9, where 1 is the maximum; inactive means score below 0.9.
# Assays:
# [1] = CEETOX_H295R_11DCORT: CeeTox H295R High-throughput Steroidogenesis Assay for 11-Deoxycortisol (11DCORT) (AID 2283432); details: actives raise or lower the signal;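 on AC50: 11-deoxycortisol secreted into the medium measured by LC-MS/MS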
# Outline: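 H295R cells prestimulated 48 h with 10 uM forskolin, then exposed 48 h to chemical in 0.1% DMSO. 11-Deoxycortisol in medium quantified by HPLC-MS/MS after MTBE extraction; bidirectional fit versus DMSO. MTT viability read in same wells.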
# [2] = CEETOX_H295R_OHPREG: CeeTox H295R High-throughput Steroidogenesis Assay for OH-Pregnenolone (OHPREG) (AID 2283434); details: actives raise or lower the signal
# Outline: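 Readout: HPLC-MS/MS of 17alpha-hydroxypregnenolone in medium after 48 h chemical exposure of H295R cells pretreated with forskolin. Values fitted bidirectionally relative to DMSO; chemicals reducing viability to 20–70% were retested after 10-fold dilution.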
# [3] = CEETOX_H295R_OHPROG: CeeTox H295R High-throughput Steroidogenesis Assay for OH-Progesterone (OHPROG) (AID 2283435); details: actives raise or lower the signal;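 on AC50: 17alpha-hydroxyprogesterone secreted into medium measured by HPLC-MS/MS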
# Outline: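 HPLC-MS/MS quantification of 17alpha-hydroxyprogesterone secreted by H295R cells after 48 h chemical exposure, following 48 h 10 uM forskolin prestimulation. Gain or loss of signal fitted relative to DMSO. Viability checked by MTT in the same wells.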
# [4] = CEETOX_H295R_CORTIC: CeeTox H295R High-throughput Steroidogenesis Assay for Corticosterone (CORTIC) (AID 2283437); details: actives raise or lower the signal;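 further: corticosterone secreted into medium quantified by mass spectrometry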
# Outline: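 Steps: seed H295R, adhere overnight; 10 uM forskolin 48 h; replace with chemical (0.1% DMSO) 48 h; extract medium with MTBE; quantify corticosterone by HPLC-MS/MS; score bidirectionally vs DMSO.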
# [5] = CEETOX_H295R_CORTISOL: CeeTox H295R High-throughput Steroidogenesis Assay for Cortisol (AID 2283438); details: actives raise or lower the signal;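 further: cortisol secreted into medium quantified by LC-MS/MS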
# Outline: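 Read-out: cortisol in culture medium by reverse-phase C18 HPLC with ESI-positive tandem MS, after MTBE liquid-liquid extraction. Cells: human adrenal H295R, forskolin-primed (10 uM, 48 h) before 48 h chemical exposure in 0.1% DMSO.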
# [6] = CEETOX_H295R_ESTRADIOL: CeeTox H295R High-throughput Steroidogenesis Assay for Estradiol (AID 2283440); details: actives raise or lower the signal;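 further: estradiol secreted into medium quantified by LC-MS/MS after dansyl derivatisation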
# Outline: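 Readout is estradiol in conditioned medium, quantified by reverse-phase HPLC-MS/MS against a 7-point standard curve. Cells: H295R, forskolin-stimulated, then dosed 48 h in 0.1% DMSO; activity fitted in both directions relative to DMSO.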
# [7] = CEETOX_H295R_ESTRONE: CeeTox H295R High-throughput Steroidogenesis Assay for Estrone (AID 2283441); details: actives raise or lower the signal;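 further: estrone secreted into medium measured by LC-MS/MS after dansyl derivatization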
# Outline: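 Forskolin-stimulated H295R cells are treated 48 h with chemical, and estrone in the medium is measured by LC-MS/MS. Activity is fitted in both directions relative to DMSO controls, with chemicals diluted until MTT viability reaches at least 70%.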
# [8] = CEETOX_H295R_PROG: CeeTox H295R High-throughput Steroidogenesis Assay for Progesterone (PROG) (AID 2283442); details: actives raise or lower the signal
# Outline: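 Measured analyte is progesterone secreted by H295R cells at 48 h of chemical treatment, following 10 uM forskolin priming. Quantitation used HPLC-MS/MS against a 7-point standard curve; cytotoxicity was checked by MTT absorbance.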
# [9] = read-out: Tumor necrosis factor receptor superfamily member 6 (Homo sapiens) (UniProt P25445); assay: LTEA_HepaRG_FAS: Life Technologies and Expression Analysis (LTEA) Assay for Fas cell surface death receptor (FAS) using HepaRG (AID 2283447); details: mRNA level, 48 h; actives raise or lower the signal
# Outline: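 Differentiated human HepaRG cells, pre-cultured 48 h, were exposed in duplicate for 48 h to 8-point half-log concentrations (top 100 uM, 0.5% DMSO) in serum-free induction medium; FAS mRNA measured by qRT-PCR, normalized to ACTB/GAPDH/POLR2A, bidirectional fit versus DMSO.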
# [10] = read-out: Fatty acid synthase (Homo sapiens) (UniProt P49327); assay: LTEA_HepaRG_FASN: Life Technologies and Expression Analysis (LTEA) Assay for Fatty Acid Synthase (FASN) using HepaRG (AID 2283448); details: mRNA level, 48 h; actives raise or lower the signal
# Outline: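 HepaRG, 48 h exposure, 8-pt half-log series top 100 uM, 0.5% DMSO vehicle, duplicates. Readout: FASN transcript by Fluidigm qRT-PCR; housekeeping-normalized; bidirectional curve fit vs DMSO baseline.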
# [11] = read-out: Cyclin Dependent Kinase Inhibitor 1A (CDKN1A), CDKN1A (gene 1026); assay: LTEA_HepaRG_CDKN1A: Life Technologies and Expression Analysis (LTEA) Assay for Cyclin Dependent Kinase Inhibitor 1A (CDKN1A) using HepaRG (AID 2283450); details: mRNA level, 48 h; actives raise or lower the signal
# Outline: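 Gain or loss of CDKN1A transcript is scored by bidirectional fitting against 0.5% DMSO vehicle. Human HepaRG cultures receive chemicals for 48 h across an 8-point series peaking at 100 uM; expression comes from qRT-PCR.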
# [12] = read-out: Cyclin D1 (CCND1), CCND1 (gene 595); assay: LTEA_HepaRG_CCND1: Life Technologies and Expression Analysis (LTEA) Assay for Cyclin D1 (CCND1) using HepaRG (AID 2283451); details: mRNA level, 48 h; actives raise or lower the signal;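 on AC50: TaqMan qRT-PCR transcript level normalised to ACTB GAPDH and POLR2A housekeeping genes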
# Outline: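 Expression change is measured by qRT-PCR in HepaRG cells after 48 h treatment across eight concentrations topping at 100 uM, with duplicate wells and DMSO (0.5%) serving as baseline for bidirectional fitting.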
# [13] = read-out: catalase (CAT), CAT (gene 847); assay: LTEA_HepaRG_CAT: Life Technologies and Expression Analysis (LTEA) Assay for catalase (CAT) using HepaRG (AID 2283452); details: mRNA level, 48 h; actives raise or lower the signal;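 on AC50: TaqMan qRT-PCR signal normalized to ACTB GAPDH and POLR2A housekeeping genes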
# Outline: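 Differentiated HepaRG cells in serum-free induction medium were dosed 48 h in duplicate, eight half-log concentrations from 100 uM in 0.5% DMSO. Transcript measured by TaqMan qRT-PCR, normalised to ACTB/GAPDH/POLR2A, fitted bidirectionally against DMSO.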
# [14] = read-out: Cytochrome P450 (CYP1A1), CYP1A1 (gene 1543); assay: LTEA_HepaRG_CYP1A1: Life Technologies and Expression Analysis (LTEA) Assay for Cytochrome P450 (CYP1A1) using HepaRG (AID 2283454); details: mRNA level, 48 h; actives raise or lower the signal
# Outline: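 Using HepaRG cultures with 0.5% DMSO as vehicle, eight-concentration exposures (max 100 uM) lasted 48 h. Transcript levels were measured by TaqMan qRT-PCR and normalized to ACTB, GAPDH and POLR2A.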
# [15] = read-out: CFLAR gene, CFLAR (gene 8837); assay: LTEA_HepaRG_CFLAR: Life Technologies and Expression Analysis (LTEA) Assay for CFLAR gene using HepaRG (AID 2283455); details: mRNA level, 48 h; actives raise or lower the signal
# Outline: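 Gain- or loss-of-signal changes in CFLAR transcript were fitted bidirectionally relative to 0.5% DMSO. Cells (HepaRG, duplicate wells) were dosed for 48 h across eight half-log concentrations topping at 100 uM; quantitation by TaqMan qRT-PCR.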
# [16] = read-out: Forkhead box O1 (FOXO1), FOXO1 (gene 2308); assay: LTEA_HepaRG_FOXO1: Life Technologies and Expression Analysis (LTEA) Assay for Forkhead box O1 (FOXO1) using HepaRG (AID 2283456); details: mRNA level, 48 h; actives raise or lower the signal
# Outline: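 Using one lot of HepaRG hepatic cells kept in 0.5% DMSO, the team applied test chemicals in duplicate, half-log dilutions from 100 uM, for 48 h. Expression, normalised to ACTB/GAPDH/POLR2A, was compared with vehicle in either direction.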
# [17] = read-out: Cyclin D2 (CCND2), CCND2 (gene 894); assay: LTEA_HepaRG_CCND2: Life Technologies and Expression Analysis (LTEA) Assay for Cyclin D2 (CCND2) using HepaRG (AID 2283449); details: mRNA level, 48 h; actives raise or lower the signal;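 further: CCND2 transcript measured by TaqMan qRT-PCR and normalised to three housekeeping genes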
# Outline: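 In this HepaRG study, an eight-point concentration series (max 100 uM, 0.5% DMSO) is applied for 48 h. CCND2 mRNA change is derived by qRT-PCR normalised to ACTB, GAPDH and POLR2A.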
# [18] = read-out: flavin-containing dimethylaniline monooxygenases 3 (FMO3), FMO3 (gene 2328); assay: LTEA_HepaRG_FMO3: Life Technologies and Expression Analysis (LTEA) Assay for flavin-containing dimethylaniline monooxygenases 3 (FMO3) using HepaRG (AID 2283453); details: mRNA level, 48 h; actives raise or lower the signal;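 on AC50: FMO3 transcript by TaqMan qRT-PCR normalized to ACTB GAPDH and POLR2A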
# Outline: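 Eight-point concentration-response in serum-free HepaRG cultures (top 100 uM, 0.5% DMSO, 48 h). Read-out: FMO3 mRNA level normalized to three endogenous control genes, fitted bidirectionally versus vehicle.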
# [19] = CEETOX_H295R_ANDR: CeeTox H295R High-throughput Steroidogenesis Assay for Androstenedione (ANDR) (AID 2283436); details: actives raise or lower the signal;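 further: human H295R adrenal cells exposed for 48 h with androstenedione measured in medium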
# Outline: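 Steroidogenesis in H295R adrenal cells after 48 h dosing; androstenedione quantified by LC-MS/MS, with DMSO as negative control and baseline for bidirectional curve fitting.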
# [20] = CEETOX_H295R_TESTO: CeeTox H295R High-throughput Steroidogenesis Assay for Testosterone (TESTO) (AID 2283457); details: actives raise or lower the signal
# Outline: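 Steroidogenesis in H295R cells following OECD 456 with minor changes; 48 h exposure. Medium testosterone by HPLC-MS/MS, DMSO as baseline, with MTT viability run in parallel.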
# Chain of Fatty acid synthase (Homo sapiens) (P49327 whole entry, looked up): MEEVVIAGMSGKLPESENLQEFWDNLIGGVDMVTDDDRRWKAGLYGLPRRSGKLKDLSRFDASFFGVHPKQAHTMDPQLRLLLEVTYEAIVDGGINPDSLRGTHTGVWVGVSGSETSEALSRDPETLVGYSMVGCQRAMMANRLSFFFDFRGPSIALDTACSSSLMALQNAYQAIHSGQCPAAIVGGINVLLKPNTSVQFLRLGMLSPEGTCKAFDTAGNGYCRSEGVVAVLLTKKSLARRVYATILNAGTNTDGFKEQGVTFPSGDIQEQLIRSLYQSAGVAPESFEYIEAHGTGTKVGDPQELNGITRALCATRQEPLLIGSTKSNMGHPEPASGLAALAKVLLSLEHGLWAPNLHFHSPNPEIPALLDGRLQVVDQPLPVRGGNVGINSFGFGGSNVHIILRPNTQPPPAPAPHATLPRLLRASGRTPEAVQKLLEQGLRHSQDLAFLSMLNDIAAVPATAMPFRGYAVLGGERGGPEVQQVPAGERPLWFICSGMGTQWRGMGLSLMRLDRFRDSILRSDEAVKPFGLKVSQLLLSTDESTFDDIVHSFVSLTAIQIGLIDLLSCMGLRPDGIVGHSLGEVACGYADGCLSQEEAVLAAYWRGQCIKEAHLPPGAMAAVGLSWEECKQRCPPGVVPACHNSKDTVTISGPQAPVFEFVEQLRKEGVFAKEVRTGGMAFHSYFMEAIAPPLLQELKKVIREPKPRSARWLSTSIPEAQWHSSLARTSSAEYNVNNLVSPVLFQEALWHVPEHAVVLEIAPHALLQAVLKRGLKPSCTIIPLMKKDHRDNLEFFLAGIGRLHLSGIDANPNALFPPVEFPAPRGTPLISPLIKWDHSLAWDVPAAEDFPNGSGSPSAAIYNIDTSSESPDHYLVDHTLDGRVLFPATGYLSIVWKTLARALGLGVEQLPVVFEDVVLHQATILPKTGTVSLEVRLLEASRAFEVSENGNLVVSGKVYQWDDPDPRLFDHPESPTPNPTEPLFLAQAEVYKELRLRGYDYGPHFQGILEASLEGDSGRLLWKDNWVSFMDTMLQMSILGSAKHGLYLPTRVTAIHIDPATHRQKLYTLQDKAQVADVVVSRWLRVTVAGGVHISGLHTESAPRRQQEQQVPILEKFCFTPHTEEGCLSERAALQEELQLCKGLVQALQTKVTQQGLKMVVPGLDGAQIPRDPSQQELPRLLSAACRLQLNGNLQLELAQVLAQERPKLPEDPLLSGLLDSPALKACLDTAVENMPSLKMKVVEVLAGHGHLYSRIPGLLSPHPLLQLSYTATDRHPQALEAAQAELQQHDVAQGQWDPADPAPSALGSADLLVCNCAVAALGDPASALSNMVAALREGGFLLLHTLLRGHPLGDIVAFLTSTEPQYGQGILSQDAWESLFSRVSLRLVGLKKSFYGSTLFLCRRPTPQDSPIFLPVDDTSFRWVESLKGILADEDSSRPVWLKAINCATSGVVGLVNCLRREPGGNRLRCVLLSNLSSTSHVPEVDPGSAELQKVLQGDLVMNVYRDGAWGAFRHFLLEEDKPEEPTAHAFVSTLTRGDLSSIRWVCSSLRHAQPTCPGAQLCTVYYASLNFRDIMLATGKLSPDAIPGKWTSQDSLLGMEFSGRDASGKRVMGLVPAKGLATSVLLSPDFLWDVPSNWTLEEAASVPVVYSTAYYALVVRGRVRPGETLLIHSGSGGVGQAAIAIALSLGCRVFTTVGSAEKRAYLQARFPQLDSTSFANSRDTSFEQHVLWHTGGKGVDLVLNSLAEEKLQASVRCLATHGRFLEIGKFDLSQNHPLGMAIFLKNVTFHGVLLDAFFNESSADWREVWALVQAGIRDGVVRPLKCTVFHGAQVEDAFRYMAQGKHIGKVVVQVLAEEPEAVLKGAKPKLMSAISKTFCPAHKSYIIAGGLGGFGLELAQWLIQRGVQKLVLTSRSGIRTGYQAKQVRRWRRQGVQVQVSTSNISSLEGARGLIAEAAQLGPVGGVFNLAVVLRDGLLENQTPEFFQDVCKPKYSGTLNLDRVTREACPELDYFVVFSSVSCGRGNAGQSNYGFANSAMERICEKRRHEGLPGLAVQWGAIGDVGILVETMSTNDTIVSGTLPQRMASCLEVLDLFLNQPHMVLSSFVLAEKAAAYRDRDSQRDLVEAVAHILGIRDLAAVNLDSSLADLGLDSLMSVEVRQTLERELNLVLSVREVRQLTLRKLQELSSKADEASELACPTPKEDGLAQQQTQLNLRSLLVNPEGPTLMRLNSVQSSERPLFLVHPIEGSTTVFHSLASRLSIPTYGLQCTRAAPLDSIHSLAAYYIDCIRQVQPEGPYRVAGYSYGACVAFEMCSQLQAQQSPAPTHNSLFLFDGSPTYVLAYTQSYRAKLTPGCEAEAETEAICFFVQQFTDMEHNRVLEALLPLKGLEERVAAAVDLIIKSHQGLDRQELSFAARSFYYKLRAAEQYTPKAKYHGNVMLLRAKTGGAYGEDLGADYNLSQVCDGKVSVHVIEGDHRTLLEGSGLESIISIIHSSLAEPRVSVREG
structure (smiles),measurement,setting,value
Nc1ccccc1N,outcome,[1],inactive
same,outcome,[2],inactive
same,outcome,[3],inactive
same,outcome,[4],inactive
same,outcome,[5],inactive
same,outcome,[6],inactive
same,outcome,[7],inactive
same,outcome,[8],inactive
same,AC50,[9],50 µM (active)
same,AC50,[10],71.4 µM (active)
same,AC50,[11],50 µM (active)
same,outcome,[12],inactive
same,AC50,[13],61.7 µM (active)
same,AC50,[14],3.28 µM (active)
same,AC50,[15],61.4 µM (active)
same,AC50,[16],82.2 µM (active)
COc1cc(-c2nc(NC(=O)c3cc4cc(C)cc(C)c4n3CC(=O)O)sc2CCC2CCCCC2)c(OC)cc1Cl,AC50,[9],20.8 µM (active)
same,outcome,[10],inactive
same,outcome,[17],inactive
same,outcome,[11],inactive
same,AC50,[12],18.4 µM (active)
same,AC50,[13],7.6 µM (active)
same,AC50,[18],8.16 µM (active)
same,outcome,[14],inactive
same,AC50,[15],19.8 µM (active)
same,AC50,[16],42.2 µM (active)
CCOc1ccc2c(c1)C(C)=CC(C)(C)N2,outcome,[2],inactive
same,AC50,[3],2.44 µM (active)
same,AC50,[19],36.4 µM (active)
same,AC50,[8],16.7 µM (active)
same,outcome,[9],inactive
same,outcome,[10],inactive
same,outcome,[17],inactive
same,AC50,[11],50 µM (active)
same,outcome,[12],inactive
same,outcome,[13],inactive
same,AC50,[14],17.5 µM (active)
same,outcome,[15],inactive
same,outcome,[16],inactive
same,outcome,[20],inactive
NC(=O)Cn1c(=O)cc(CCN2CCN(c3nccc4sccc34)CC2)c2ccc(F)cc21,AC50,[1],27.6 µM (active)
same,AC50,[2],25 µM (active)
same,AC50,[3],7.83 µM (active)
same,AC50,[4],4.46 µM (active)
same,AC50,[5],25 µM (active)
same,AC50,[8],2.02 µM (active)
same,outcome,[9],inactive
same,AC50,[10],29.5 µM (active)
same,outcome,[17],inactive
same,AC50,[11],50 µM (active)
same,outcome,[12],inactive
same,outcome,[13],inactive
same,outcome,[18],inactive
same,AC50,[14],10.1 µM (active)
same,outcome,[15],inactive
same,AC50,[16],50 µM (active)

# — PubChem BioAssay (EPA / NIEHS)
